The values below come from paper PMC11062922 (Nature Chemical Biology, 2023).

Holding throughout (design): species or system human, MV4-11 + K-562 + COLO205 + SK-N-BE2 + OVCAR-8
One assay deals with CDK16. The conditions noted are these: read-out: apparent Kd; compound concentrations:100 nM and 1000 nM (sheet 'Samples'); n = 1.
For another assay, the system named is CDK17. To be noted: read-out: apparent Kd; compound concentrations:100 nM and 1000 nM (sheet 'Samples'); n = 1.
The subject of the next assay is CDK1. To be noted: read-out: apparent Kd; compound concentrations:100 nM and 1000 nM (sheet 'Samples'); n = 1.
Another assay concerns CDK2. The conditions noted are these: read-out: apparent Kd; compound concentrations:100 nM and 1000 nM (sheet 'Samples'); n = 1.
The next assay has as its system CDK4. The conditions noted are these: read-out: apparent Kd; compound concentrations:100 nM and 1000 nM (sheet 'Samples'); n = 1.
A further assay deals with CDK5. The conditions noted are these: read-out: apparent Kd; compound concentrations:100 nM and 1000 nM (sheet 'Samples'); n = 1.
The next assay deals with CDK6. The conditions noted are these: read-out: apparent Kd; compound concentrations:100 nM and 1000 nM (sheet 'Samples'); n = 1.
The test system of another assay is CDK7. To be noted: read-out: apparent Kd; compound concentrations:100 nM and 1000 nM (sheet 'Samples'); n = 1.
The test system of another assay is CDK9. The conditions noted are these: read-out: apparent Kd; compound concentrations:100 nM and 1000 nM (sheet 'Samples'); n = 1.
The next assay deals with ICK. The conditions noted are these: read-out: apparent Kd; compound concentrations:100 nM and 1000 nM (sheet 'Samples'); n = 1.
The next assay has as its system NNT. The conditions noted are these: read-out: apparent Kd; compound concentrations:100 nM and 1000 nM (sheet 'Samples'); n = 1.
The test system of another assay is PSMC4. The conditions noted are these: read-out: apparent Kd; compound concentrations:100 nM and 1000 nM (sheet 'Samples'); n = 1.
The next assay deals with SLK. The conditions noted are these: read-out: apparent Kd; compound concentrations:100 nM and 1000 nM (sheet 'Samples'); n = 1.
A further assay concerns CDKL5. The conditions noted are these: read-out: apparent Kd; compound concentrations:100 nM and 1000 nM (sheet 'Samples'); n = 1.
The test system of a further assay is FLT3. To be noted: read-out: apparent Kd; compound concentrations:100 nM and 1000 nM (sheet 'Samples'); n = 1.
Another assay concerns CIT. To be noted: read-out: apparent Kd; compound concentrations: 100 nM and 1000 nM (sheet 'Samples'), CATDS: 0.166280456271373; n = 1.
The next assay deals with CSNK1D. To be noted: read-out: apparent Kd, compound concentrations: 100 nM and 1000 nM (sheet 'Samples'), n = 1.
The next assay deals with CSNK1E. To be noted: read-out: apparent Kd, compound concentrations: 100 nM and 1000 nM (sheet 'Samples'), n = 1.
The subject of the next assay is MAPK14. The conditions noted are these: read-out: apparent Kd; compound concentrations: 100 nM and 1000 nM (sheet 'Samples'), CATDS: 0.21797862519498301; n = 1.
The subject of the next assay is MAPKAPK2. To be noted: read-out: apparent Kd; compound concentrations: 100 nM and 1000 nM (sheet 'Samples'), CATDS: 0.22915733614063999; n = 1.
For a further assay, the system named is CLK1. The conditions noted are these: read-out: apparent Kd; compound concentrations: 100 nM and 1000 nM (sheet 'Samples'), CATDS: 7.5926373911313003E-2; n = 1.
In a further assay the test system is CLK4. The conditions noted are these: read-out: apparent Kd; compound concentrations: 100 nM and 1000 nM (sheet 'Samples'), CATDS: 5.3158030493379999E-2; n = 1.
In a further assay the test system is CSNK1G1. The conditions noted are these: read-out: apparent Kd; compound concentrations: 100 nM and 1000 nM (sheet 'Samples'), CATDS: 3.9062620233065198E-2; n = 1.
The next assay has as its system CSNK2A1;CSNK2A3. The conditions noted are these: read-out: apparent Kd; compound concentrations: 100 nM and 1000 nM (sheet 'Samples'), CATDS: 3.8692946827206802E-2; n = 1.
For another assay, the system named is DYRK1A. To be noted: read-out: apparent Kd; compound concentrations: 100 nM and 1000 nM (sheet 'Samples'), CATDS: 3.9869758928983597E-2; n = 1.
The test system of another assay is EIF2AK1. The conditions noted are these: read-out: apparent Kd; compound concentrations: 100 nM and 1000 nM (sheet 'Samples'), CATDS: 5.2303665150266299E-2; n = 1.
The subject of another assay is GAK. To be noted: read-out: apparent Kd; compound concentrations: 100 nM and 1000 nM (sheet 'Samples'), CATDS: 7.9054270069147406E-2; n = 1.
Another assay concerns MAPK10. The conditions noted are these: read-out: apparent Kd; compound concentrations: 100 nM and 1000 nM (sheet 'Samples'), CATDS: 6.4300767582532795E-2; n = 1.
The next assay concerns MAPK8. The conditions noted are these: read-out: apparent Kd; compound concentrations: 100 nM and 1000 nM (sheet 'Samples'), CATDS: 0.19867179384424899; n = 1.
The next assay relates to MAPK9. The conditions noted are these: read-out: apparent Kd; compound concentrations: 100 nM and 1000 nM (sheet 'Samples'), CATDS: 7.8815653035512301E-2; n = 1.
The test system of the next assay is NUAK1. To be noted: read-out: apparent Kd; compound concentrations: 100 nM and 1000 nM (sheet 'Samples'), CATDS: 4.4301419887818799E-2; n = 1.
The next assay deals with PIP4K2C. To be noted: read-out: apparent Kd; compound concentrations: 100 nM and 1000 nM (sheet 'Samples'), CATDS: 4.1544409686620098E-2; n = 1.
The subject of the next assay is PTK2B. To be noted: read-out: apparent Kd; compound concentrations: 100 nM and 1000 nM (sheet 'Samples'), CATDS: 4.7862573300624302E-2; n = 1.
Another assay relates to PTK2. The conditions noted are these: read-out: apparent Kd; compound concentrations: 100 nM and 1000 nM (sheet 'Samples'), CATDS: 4.8653444665563698E-2; n = 1.
A further assay has as its system RPS6KA1. To be noted: read-out: apparent Kd; compound concentrations: 100 nM and 1000 nM (sheet 'Samples'), CATDS: 4.3998663303794899E-2; n = 1.
A further assay relates to TNK1. The conditions noted are these: read-out: apparent Kd; compound concentrations: 100 nM and 1000 nM (sheet 'Samples'), CATDS: 9.9368831187406595E-2; n = 1.
For a further assay, the system named is TTK. To be noted: read-out: apparent Kd; compound concentrations: 100 nM and 1000 nM (sheet 'Samples'), CATDS: 7.5031677714786096E-2; n = 1.

The structures appear in SMILES notation. Where two headings read alike, the source gives them in different places.

Turning to `COc1cccc(F)c1C(=O)c1cnc(NC2CCN(S(C)(=O)=O)CC2)nc1N` [RO4602005-000], the potency estimated from few doses was 9.38 nM with CDK16; 73.2 nM in the assay with CDK17; 228 nM with CDK1; 37.7 nM with CDK2; 1450 nM with CDK4; 234 nM in the assay with CDK5. The potency estimated from few doses with CDK6 was 1750 nM; with CDK7, 812 nM; in the assay with CDK9 it was 206 nM; with ICK it was 146 nM; with NNT, 1690 nM; in the assay on PSMC4, 1400 nM. The potency estimated from few doses in the assay with SLK was 845 nM.
On to `O=C(Nc1n[nH]c2cc(-c3ccoc3)ccc12)C1CC1` [SB-738481], for which the potency estimated from few doses in the assay on CDK2 is 1470 nM; in the assay on CDKL5, 1100 nM; in the assay on FLT3 it was 884 nM.
`Fc1ccc(-c2nn3cccc(F)c3c2-c2ccncc2)cc1` [GW475620X]: the potency estimated from few doses with CIT was 1690 nM; in the assay with CSNK1D (CATDS: 0.24593653580007899) it was 751 nM; with CSNK1E (CATDS: 0.167544749669055), 1660 nM; in the assay with MAPK14 it was 934 nM; with MAPKAPK2 it was 851 nM.
With `CCCN1CCC=C(c2ccc(Nc3nc(Nc4ccccc4C(N)=O)c4cc[nH]c4n3)c(C)c2)C1` [GSK994854A], the potency estimated from few doses in the assay with CLK1 was 392 nM; with CLK4, 801 nM; in the assay on CSNK1D (CATDS: 3.8251361436103803E-2), 2010 nM; in the assay with CSNK1E (CATDS: 3.6903644151272202E-2), 2300 nM; in the assay with CSNK1G1, 1870 nM; with CSNK2A1;CSNK2A3, 1930 nM. The potency estimated from few doses is 1740 nM in the assay with DYRK1A; 831 nM in the assay with EIF2AK1; 365 nM in the assay on GAK; 535 nM in the assay with MAPK10; 94 nM in the assay on MAPK8; 367 nM with MAPK9. Further, the potency estimated from few doses with NUAK1 is 1270 nM; in the assay on PIP4K2C it was 1530 nM; in the assay with PTK2B it was 1030 nM; with PTK2, 989 nM; in the assay with RPS6KA1, 1290 nM; in the assay with TNK1, 250 nM. Further, the potency estimated from few doses in the assay on TTK was 400 nM.
